# From the emibetuzumab library of Makowski et al. (2022)
# The other results are listed elsewhere or left out. The true hit rate is not given.
# B1: VH:VL chains; a variant is named by its letters at X, in order (parent)
# chain 1: QVQLVQSGAEVKKPGASVKVSCKASGYTFTDYXMHWVRQAPGQGLEWMGXVNPNXXXTTYNQKFEGRVTMTTDTSTSTAYMELRSLRSDDTAVYYCARXNXLDXWGQGTTVTVSS
# chain 2: DIQMTQSPSSLSASVGDRVTITCSVSSSVSSIYLHWYQQKPGKAPKLLIYSTSNLASGVPSRFSGSGSGTDFTLTISSLQPEDFATYYCQVYSGYPLTFGGGTKVEIK
# Variants of: B1
# Test: yeast display scFab, FACS + sequencing
# Settings: with MET
# Summary of the method: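 Round-3 sorted and input populations from a heavy-chain CDR mutant scFab yeast library were deep sequenced in two replicates. Sorting used FACS on cells labelled for 3 h at room temperature with 1 nM HGFR-Fc and anti-Myc in PBSB with 1% milk, keeping the top 50% antigen-positive cells. Any sequence seen in both antigen-positive samples was called a binder, while one seen only in the input was called a non-binder.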
row,Variant,antigen binding call
1,SEGADAVA chain 1 G106S,no binding
2,VETGNDGA,no binding
3,VGTKGAGF,no binding
4,VRARGAGF,binds
5,VRAGDDVF,no binding
6,YRARSAGF,binds
7,YRARSAGF chain 1 G108D,no binding
8,DEKKADWA,no binding
9,SEEGTDGV,no binding
10,YRGRGYWY,binds
11,YKTESYWY,no binding
12,YKGRGYWY,binds
13,YRGRGSWY,binds
14,YKGRGYSY,no binding
15,YTEETDGF,no binding
16,SEARSYAV,no binding
17,SKGTDDWV,no binding
18,SAEEDDVY,no binding
19,VTGEDDGS,no binding
20,YRGGTFGF,no binding
21,YRGADFGF,no binding
22,YRGASSGF,binds
23,YRTGTAGF,binds

row,Variant,antigen binding call
1,YRGKGAGF,binds
2,YRGGSAGF,binds
3,DEAKAAVD,no binding
4,SETGGDWV,no binding
5,VTGTGSGF,no binding
6,SREAASGV,no binding
7,ARGKGSGD,no binding
8,VTGKGDGV,no binding
9,VRGKGSGV,binds
10,YRGESSGF,binds
11,STGKGSGV,no binding
12,VRGKGSGF,binds
13,SRGKGSGV,binds
14,VRGKGDWV,no binding
15,VTGTGSLV,no binding
16,DEGGTDAA,no binding
17,AAEKDDLA,no binding
18,YRKRSVVF chain 1 S115F,no binding
19,YRGKGAVF,binds
20,YRAKSAVF,binds
21,DRAGDDVF,no binding
22,YRGKSSGF,binds
23,YTGTGAVF,no binding

row,Variant,antigen binding call
1,FRGKGSGF,binds
2,YRGKGDGS,no binding
3,YRGKGSGF,binds
4,YRGKGSGS,binds
5,DARGGDGS,no binding
6,FRTGDDAA,binds
7,FRTGDDGA,binds
8,FATGSDGA,no binding
9,ARAGDDAV,no binding
10,DRGGDDAA,no binding
11,FRTGDDAV,binds
12,FRTGDAGA,binds
13,DRTGDDVA,no binding
14,FRETDFGA,no binding
15,DRAGDDAV,no binding
16,DRAGDDGA,no binding
17,DREEGDWV,no binding
18,STAEDFVV,no binding
19,YARTGFGA,binds
20,YAGKGFGA,no binding
21,YRRGGFGA,binds
22,YRRGSFGA,binds
23,YAGRGFGA,no binding

row,Variant,antigen binding call
1,YRKRTFGA,no binding
2,VRRGSFGA,no binding
3,YGAGDFGA,no binding
4,SKAGGDVD,no binding
5,SEARSALD,no binding
6,VKAGGDSD,no binding
7,YKAKGALD,binds
8,YKAGGALD,binds
9,SKAGGSAD,binds
10,SKKEDSAD,no binding
11,SKAGGALD,binds
12,VATGDDVY,no binding
13,VRAGAFSV,no binding
14,DTGTGDVF,no binding
15,VEEEGDVY,no binding
16,AKTRDDVA,no binding
17,YRTRGAGV,binds
18,DRGGDAVV,no binding
19,YGTRSYGV,no binding
20,YRTRSAVV,binds
21,YRTGAAGV,binds
22,YRTRSAGV,binds
23,YTTRGDGV,no binding

row,Variant,antigen binding call
1,DTGTGSGA,no binding
2,VEGTGAGD,no binding
3,YRKGGAVV,binds
4,YRKGAAVV,binds
5,YTKRSAVV,no binding
6,DAGKGAVV,no binding
7,YAGKNAVV,binds
8,YTGTSAVV,no binding
9,DGGKNAVV,no binding
10,YRARSSVV,binds
11,SEARSAVV,no binding
12,YRARSAVV,binds
13,VTTKSDGY,no binding
14,YATGDDGV,no binding
15,SEGGTDVV,no binding
16,VRTEDDVD,no binding
17,VRTAASGD,no binding
18,VTGGDSGD,no binding
19,VTTEASLD,no binding
20,VRTEDALD,binds
21,VRTEDSLD,binds
22,VRTEDALV,binds
23,VAGGDALD,no binding

row,Variant,antigen binding call
1,VRTEDSLV,no binding
2,VRTEDDLV,no binding
3,VRTEDSGD,binds
4,DGGGNDLA chain 1 R87K,no binding
5,VAGTGFWV,no binding
6,AGETGFSA,no binding
7,VRTRSSLD,binds
8,YKARGALS,binds
9,YRAKGALS,binds
10,YRARGALS,binds
11,YRAGGALS,binds
12,DAARGDAV,no binding
13,VEKKDYSA,no binding
14,DEGGTAVA,no binding
15,DAGGAAVS,no binding
16,YRAKGALF,binds
17,FTTRSALS,no binding
18,YRAAGAGS,binds
19,FRAGGALS,binds
20,DAGKGALF,no binding
21,YRAKGAGS,binds
